Measured values as given in PubChem BioAssay (Tox21).
A number with no mark means an inactive call. Results filed as inconclusive are left out. Where a call stands in place of a potency, no number is given. The source made the active and inactive calls. The call rests on the fitted dose curve.

The molecules below were run against Acetylcholinesterase (Homo sapiens) (UniProt P22303) (assay: Acetylcholinesterase (AChE) small molecule antagonists: colormetric cell-based qHTS assay (AID 1347395; further: nearly all actives have a fitted effect of over 30% in size)). Details: SH-SY5Y cells AChE activity, colorimetric (Ellman); series mostly up to 115 µM.
Method in brief: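 Colorimetric readout: DTNB quantifies thiocholine from acetylthiocholine hydrolysed by endogenous AChE of SH-SY5Y cells (2,000/well, plated overnight). Compound pretreatment 30 min, substrate incubation 90 min, both 37 C.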

Chain of Acetylcholinesterase (Homo sapiens) (P22303 whole entry, looked up): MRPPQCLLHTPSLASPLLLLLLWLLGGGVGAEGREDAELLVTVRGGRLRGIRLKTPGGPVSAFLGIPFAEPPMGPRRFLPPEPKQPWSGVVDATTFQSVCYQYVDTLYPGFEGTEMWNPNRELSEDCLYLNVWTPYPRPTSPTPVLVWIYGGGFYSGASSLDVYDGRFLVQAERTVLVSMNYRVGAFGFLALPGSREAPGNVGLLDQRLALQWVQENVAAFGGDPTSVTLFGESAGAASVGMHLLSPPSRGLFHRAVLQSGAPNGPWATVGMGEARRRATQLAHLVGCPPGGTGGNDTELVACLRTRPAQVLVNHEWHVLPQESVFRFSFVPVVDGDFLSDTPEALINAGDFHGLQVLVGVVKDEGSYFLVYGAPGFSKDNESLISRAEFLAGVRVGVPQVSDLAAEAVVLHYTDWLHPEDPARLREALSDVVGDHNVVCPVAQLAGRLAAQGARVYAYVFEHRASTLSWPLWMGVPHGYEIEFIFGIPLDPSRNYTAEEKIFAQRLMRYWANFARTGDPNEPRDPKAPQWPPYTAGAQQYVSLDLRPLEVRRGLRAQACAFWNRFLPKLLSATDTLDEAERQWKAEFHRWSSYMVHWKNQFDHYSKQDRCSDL

Row | Compound | Potency | activity, negative = inhibition
1 | CCC1CCCCC1 | inactive | 
2 | CCOC(=O)/C=C(C)/C=C/C=C(C)/C=C/c1c(C)cc(OC)c(C)c1C | inactive | 
3 | Cc1occc1C(=O)Nc1ccc(C(=O)N2CCC(F)(F)/C(=C\C(=O)N3CCC(N4CCCCC4)CC3)c3ccccc32)cc1 | inactive | 
4 | CCOC(=O)CCc1ccccc1 | inactive | 
5 | O=C1c2ccccc2-c2ccccc21 | inactive | 
6 | CN1CCCC1 | inactive | 
7 | COc1ccc2c(c1)c1c3n2CCN(C)C3=NCC1 | inactive | 
8 | Cc1ccc(NC(N)=O)cc1 | inactive | 
9 | CCOC(=O)[C@H](CCc1ccccc1)N[C@@H](C)C(=O)N1[C@H](C(=O)O)C[C@@H]2CCC[C@@H]21 | inactive | 
10 | Cc1ccc2ccc3cccc4ccc1c2c34 | inactive | 
11 | c1ccc(-c2nc3ccccc3[nH]2)cc1 | inactive | 
12 | CC(C)C1CCC(O)CC1 (stereo not given) | inactive | 
13 | CC(C)(C)c1ccc(OC(=O)c2ccccc2O)cc1 | inactive | 
14 | Cc1nc(-c2ccc3c(c2)CCN(CCC2CCC(NC(=O)/C=C/c4ccc(F)cc4)CC2)CC3)no1 (stereo not given) | inactive | 
15 | C=Cc1ccc(S(=O)(=O)O)cc1 | inactive | 
16 | CC(=O)NC(Cc1ccccc1)C(=O)O (stereo not given) | inactive | 
17 | CC(C)=CCC/C(C)=C\C#N | inactive | 
18 | CCCCCCCCC(C)=O | inactive | 
19 | CC(C)COC(=O)c1ccc(O)cc1 | inactive | 
20 | C[C@H](CCC(=O)NCC(=O)O)[C@H]1CC[C@H]2[C@@H]3[C@H](O)C[C@@H]4C[C@H](O)CC[C@]4(C)[C@H]3C[C@H](O)[C@]12C | inactive | 

Row | Compound | Potency | activity, negative = inhibition
21 | C/C=C(\C)C(=O)OCC/C=C\CC | inactive | 
22 | CCN(CC)c1ccc(C(=C2C=CC(=[N+](CC)CC)C=C2)c2cc(S(=O)(=O)O)ccc2S(=O)(=O)[O-])cc1 | inactive | 
23 | CCC=CC#N | inactive | 
24 | CCCCCCOC(=O)NC(=N)c1ccc(NCc2nc3cc(C(=O)N(CCC(=O)OCC)c4ccccn4)ccc3n2C)cc1 | inactive | 
25 | CC(=O)N(c1onc(C)c1C)S(=O)(=O)c1ccc(N)cc1 | inactive | 
26 | CC(C)[N+](C)(C)CC(O)COc1cccc2ccccc12 (stereo not given) | inactive | 
27 | COCc1nnc(-c2ccc[n+]([O-])c2)n1-c1c(Cl)c(Cl)cc2[nH]c(=O)c(=O)[nH]c12 | inactive | 
28 | C1=CCC2CC=CC2C1 (stereo not given) | inactive | 
29 | CCCCCCCCCCCCCCN(C)C |  | 0.601% [at 23.6 µM]
30 | C=C(C)C(=O)OCC(C)(C)COC(=O)C(=C)C | inactive | 
31 | CC(C)(C)c1cc(CCC(=O)OCCSCCOC(=O)CCc2cc(C(C)(C)C)c(O)c(C(C)(C)C)c2)cc(C(C)(C)C)c1O | inactive | 
32 | CCC(Cl)CCC(Cl)C(Cl)CC(Cl)C(Cl)C(Cl)CCl (stereo not given) | inactive | 
33 | O=C(Cn1ccnc1[N+](=O)[O-])NCCO | inactive | 
34 | CC(C)COC(=O)COc1cc(Cl)c(Cl)cc1Cl | inactive | 
35 | Clc1cc(Cl)c(Cl)nc1Cl | inactive | 
36 | c1cc2c3c(c1)ccc1cccc(c13)C2 | inactive | 
37 | OCC(CO)N[C@H]1C[C@](O)(CO)[C@@H](O)[C@H](O)[C@H]1O | inactive | 
38 | CCN(CC)c1cccc(C)c1 | inactive | 
39 | O=C(Oc1ccccc1)c1cccc(C(=O)Oc2ccccc2)c1 | inactive | 
40 | CC(=O)C=O | inactive | 

What follows are molecules tested against Acetylcholinesterase (Homo sapiens) (UniProt P22303) (assay: Acetylcholinesterase (AChE) small molecule antagonists: enzyme-based qHTS assay (AID 1347397; further: nearly all actives have a fitted effect of over 55% in size)). Details: Potency: AChE enzyme activity inhibition; outcome: AChE enzyme activity inhibition; series mostly up to 115 µM.
Method in brief: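 First, recombinant human AChE (50 mU/mL as dispensed) received test compound or DMSO. Second, plates stood 30 min at room temperature. Third, DTNB and acetylthiocholine were added, followed by 10 min at room temperature and colorimetric detection.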

Row | Compound | Potency | activity change, negative = inhibition
41 | CCC1CCCCC1 | inactive | 
42 | CCOC(=O)/C=C(C)/C=C/C=C(C)/C=C/c1c(C)cc(OC)c(C)c1C | inactive | 
43 | Cc1occc1C(=O)Nc1ccc(C(=O)N2CCC(F)(F)/C(=C\C(=O)N3CCC(N4CCCCC4)CC3)c3ccccc32)cc1 | inactive | 
44 | CCOC(=O)CCc1ccccc1 | inactive | 
45 | O=C1c2ccccc2-c2ccccc21 | inactive | 
46 | CN1CCCC1 | inactive | 
47 | COc1ccc2c(c1)c1c3n2CCN(C)C3=NCC1 | inactive | 
48 | Cc1ccc(NC(N)=O)cc1 | inactive | 
49 | CCOC(=O)[C@H](CCc1ccccc1)N[C@@H](C)C(=O)N1[C@H](C(=O)O)C[C@@H]2CCC[C@@H]21 | inactive | 
50 | Cc1ccc2ccc3cccc4ccc1c2c34 | inactive | 
51 | c1ccc(-c2nc3ccccc3[nH]2)cc1 | inactive | 
52 | CC(C)C1CCC(O)CC1 (stereo not given) | inactive | 
53 | CC(C)(C)c1ccc(OC(=O)c2ccccc2O)cc1 | inactive | 
54 | Cc1nc(-c2ccc3c(c2)CCN(CCC2CCC(NC(=O)/C=C/c4ccc(F)cc4)CC2)CC3)no1 (stereo not given) | inactive | 
55 | C=Cc1ccc(S(=O)(=O)O)cc1 | inactive | 
56 | CC(=O)NC(Cc1ccccc1)C(=O)O (stereo not given) | inactive | 
57 | CC(C)=CCC/C(C)=C\C#N | inactive | 
58 | CCCCCCCCC(C)=O | inactive | 
59 | CC(C)COC(=O)c1ccc(O)cc1 | inactive | 
60 | C[C@H](CCC(=O)NCC(=O)O)[C@H]1CC[C@H]2[C@@H]3[C@H](O)C[C@@H]4C[C@H](O)CC[C@]4(C)[C@H]3C[C@H](O)[C@]12C | inactive | 

Row | Compound | Potency | activity change, negative = inhibition
61 | C/C=C(\C)C(=O)OCC/C=C\CC | inactive | 
62 | CCN(CC)c1ccc(C(=C2C=CC(=[N+](CC)CC)C=C2)c2cc(S(=O)(=O)O)ccc2S(=O)(=O)[O-])cc1 | inactive | 
63 | CCC=CC#N | inactive | 
64 | CCCCCCOC(=O)NC(=N)c1ccc(NCc2nc3cc(C(=O)N(CCC(=O)OCC)c4ccccn4)ccc3n2C)cc1 | inactive | 
65 | CC(=O)N(c1onc(C)c1C)S(=O)(=O)c1ccc(N)cc1 | inactive | 
66 | CC(C)[N+](C)(C)CC(O)COc1cccc2ccccc12 (stereo not given) | inactive | 
67 | COCc1nnc(-c2ccc[n+]([O-])c2)n1-c1c(Cl)c(Cl)cc2[nH]c(=O)c(=O)[nH]c12 | inactive | 
68 | C1=CCC2CC=CC2C1 (stereo not given) | inactive | 
69 | CCCCCCCCCCCCCCN(C)C |  | 0.242% [at 23.6 µM]
70 | C=C(C)C(=O)OCC(C)(C)COC(=O)C(=C)C | inactive | 
71 | CC(C)(C)c1cc(CCC(=O)OCCSCCOC(=O)CCc2cc(C(C)(C)C)c(O)c(C(C)(C)C)c2)cc(C(C)(C)C)c1O | inactive | 
72 | CCC(Cl)CCC(Cl)C(Cl)CC(Cl)C(Cl)C(Cl)CCl (stereo not given) | inactive | 
73 | O=C(Cn1ccnc1[N+](=O)[O-])NCCO | inactive | 
74 | CC(C)COC(=O)COc1cc(Cl)c(Cl)cc1Cl | inactive | 
75 | Clc1cc(Cl)c(Cl)nc1Cl | inactive | 
76 | c1cc2c3c(c1)ccc1cccc(c13)C2 | inactive | 
77 | OCC(CO)N[C@H]1C[C@](O)(CO)[C@@H](O)[C@H](O)[C@H]1O | inactive | 
78 | CCN(CC)c1cccc(C)c1 | inactive | 
79 | O=C(Oc1ccccc1)c1cccc(C(=O)Oc2ccccc2)c1 | inactive | 
80 | CC(=O)C=O | inactive | 
